Screening results deposited in PubChem by National Center for Advancing Translational Sciences (NCATS).
CHX counter = counter-screen for Shiga toxin inhibitors: cycloheximide protein synthesis inhibition; max response, %; 300,000 tested, 12% active; cell reporter, cycloheximide protein synthesis inhibition counterscreen; in the data active means max response mostly above about 13%, no sharp cut-off; inactive means mostly below about 14%; further: read at 38.3 µM for the half of the compounds with a filed dose; 0% is about no effect
LmPK inh = inhibitors of Leishmania mexicana pyruvate kinase | purified LmPK, Kinase-Glo ATP luminescence, 1 h | AID 1721 | Potency, µM (titrated, usually from 57.5 µM), for the others: top-dose activity change, negative = inhibition, most hits filed as inhibitors | 290,000 tested, 0.37% active; further: potency means the concentration at half of the fitted maximal effect; on the % scale 0 is the no-effect control and ±100 the full control effect
Target sequence (Q27686 whole entry, looked up): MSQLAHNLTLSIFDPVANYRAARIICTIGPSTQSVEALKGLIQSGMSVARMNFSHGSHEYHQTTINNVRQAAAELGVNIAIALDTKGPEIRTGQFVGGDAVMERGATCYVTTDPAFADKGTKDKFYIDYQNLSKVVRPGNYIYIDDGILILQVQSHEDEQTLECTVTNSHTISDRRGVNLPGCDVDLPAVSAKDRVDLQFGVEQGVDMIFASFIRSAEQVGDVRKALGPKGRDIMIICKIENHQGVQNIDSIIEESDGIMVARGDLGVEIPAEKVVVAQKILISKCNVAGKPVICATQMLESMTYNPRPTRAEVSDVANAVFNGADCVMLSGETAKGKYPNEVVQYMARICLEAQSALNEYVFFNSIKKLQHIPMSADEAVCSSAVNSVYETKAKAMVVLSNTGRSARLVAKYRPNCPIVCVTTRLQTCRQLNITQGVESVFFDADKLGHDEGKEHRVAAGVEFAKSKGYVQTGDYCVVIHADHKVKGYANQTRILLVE
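Kinase-Glo luminescence read after 1 h RT reaction of 0.1 nM LmPK with 0.5 mM PEP and 0.1 mM ADP. Activity scaled between uninhibited and enzyme-free controls.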
RE007 growth inh = less growth of the S. pombe RE007 Vpr strain | 360,000 tested, 0.21% active | S. pombe RE007 Vpr strain, BacTiter-Glo ATP luminescence, 24 h | Potency, µM (doses to about 92.2 µM), for inactives: at the highest dose activity change, negative = less growth, most hits filed as inhibitors; active means well fitted falling curve with a large enough effect; inconclusive means small, poorly fitted or top-dose-only effect; inactive means no such curve, though single readings can be large or run the other way; further: potency means the concentration at half of the fitted maximal effect; on the % scale 0 is the no-effect control and ±100 the full control effect; nearly all actives have a fitted effect of over 50% in size
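Fission yeast strain RE007, carrying one chromosomally integrated HIV-1 vpr copy, was seeded at OD 0.01 in PMG+AL medium with 23 nL pinned compound. After 24 h at 30 °C and 99% humidity, viability was read by BacTiter-Glo luminescence.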
FBPA Giardia inh = blocks Giardia fructose-bisphosphate aldolase activity. 290,000 tested, 0.71% active. Potency, µM (top dose mostly 59.6 µM), for the others: at the highest dose activity, negative = inhibition, actives largely listed as inhibitors. purified Giardia FBPA. A8B2U2. AID 2451; further: potency means the concentration at half of the fitted maximal effect; on the % scale 0 is the no-effect control and ±100 the full control effect; nearly all actives have a fitted effect of over 55% in size
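Giardia FBPA (40 nM reagent) was preincubated 10 min at RT with compound (up to 57.5 uM final), then substrate plus GAPDH/TPI/NAD/arsenate coupling system with diaphorase/resazurin was added; resorufin fluorescence (525/598 nm) was read after 20 min.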
Shiga toxin inh = Shiga toxin inhibition | Vero cells, Shiga toxin protein synthesis inhibition reporter | inhibition, % at 38.7 µM | 290,000 tested, 9.2% active | AID 2315; in the data active means inhibition mostly above about 28%, no sharp cut-off; inactive means mostly below about 43%; further: 0% is about no effect
Tb PYK inh = inhibitors of Trypanosoma brucei pyruvate kinase; Q57TT1; TbPYK enzyme, Kinase-Glo Plus ATP luminescence, 45 min; Potency, µM (series often up to 76.8 µM), inactives show at the top dose activity, negative = inhibition, hits mostly inhibitors; 410,000 tested, 0.12% active; AID 624173; further: potency means the concentration at half of the fitted maximal effect; on the % scale 0 is the no-effect control and ±100 the full control effect; nearly all actives have a fitted effect of over 50% in size
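Assay buffer: 50 mM TEA pH 7.2, 100 mM KCl, 10 mM MgCl2, 0.05% BSA, 0.01% Tween-20. Pyruvate kinase from T. brucei plus substrate met compound, then ADP (130 uM final). Luminescence was read post 45 min RT.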
The depositor's hits bear a star; i = inactive; ? = inconclusive; / = no result shown; [ ] = another dose, or the depositor's remark. Only a selection was taken, and hits are over-represented in it overall. Unless noted, the call rests on the fitted dose curve; in most records, active means well fitted curve in the direction sought with a large enough effect; inconclusive means small, poorly fitted or top-dose-only effect, or another doubt; inactive means no such curve, though single readings can be large; an effect the other way counts as inactive or inconclusive.

SMILES	CHX counter	LmPK inh	RE007 growth inh	FBPA Giardia inh	Shiga toxin inh	Tb PYK inh
CCCc1ccc(C(O)c2ncc(-c3ccccc3F)[nH]2)cc1 (configuration not stated)	/	/	-20%[18.4 µM]	/	/	3%
Cc1ccc(S(=O)(=O)N/N=C/c2cccs2)cc1	-4	5%[11.5 µM]	14%	1%	13	-6%
COc1ccc(-c2cc(C(=O)NNC(=S)NC(=O)c3c(-c4ccccc4)noc3C)[nH]n2)cc1	19*	-1%	1%	17%	106*	-6%
CCCCCCCCN1C(=O)[C@H](CC(=O)N2CCCC2)C[C@@]2(C(=O)OC)CCCCC=C12	/	/	-19%	/	/	-10%
O=C(Nc1nc2ccccc2[nH]1)c1ccccc1	17*	16µM*	?	-11%	37	-22%
Cc1cc(C)c(C(=O)NCCCN2CCOCC2)c(C)c1	-4	0%	2%	-4%	-3	2%
COc1ccc2c(C(=O)CN3CCN(c4ccccc4)CC3)c[nH]c2c1	-6	3%	-4%	1%	-22	-2%
Cc1[nH]c2ccccc2c1-c1nc2ccccc2[nH]1	48*	4%	5%	-2%	56*	4%
Cc1c(C)c2c(c(C)c1OC(=O)CCC(=O)OCCO)CC[C@](C)(CCC[C@H](C)CCC[C@H](C)CCCC(C)C)O2	/	/	/	/	/	4%
CC(C)NC(=O)c1onc(CSc2ccc(Cl)cc2)c1C(=O)NC(C)C	-2	1%	7%	-15%	-2	-3%
Cc1ccc(-n2nnnc2CNC(=O)c2ccccc2F)cc1C	/	/	/	/	/	1%
COc1ccc(NC(=O)/C=C/c2cc(OC)c(OC)c(OC)c2)cn1	8	0%	-5%	1%	14	-10%
CC1CC(C)CN(C(=O)CCNS(=O)(=O)c2cccs2)C1 (configuration not stated)	-3	-1%	-19%	-4%	2	-2%
N/C(=N\OC(=O)CSc1ccccc1)c1cccc([N+](=O)[O-])c1	33*	0%	-4%	-1%	15	-4%
COC(=O)c1ccc(SCc2cnc(Cl)s2)cc1	30*	4%	-3%	3%	130*	0%
COc1cc(NC(=O)c2cccs2)c(C(=O)OCC(=O)NC(=O)NC(C)(C)C)cc1OC	-1	3%	-3%	-5%	-10	3%
O=C(Oc1ccc2c3c(c(=O)oc2c1)CCCC3)c1cccs1	-2	-2%	-11%	0%	-11	6%
O=C(N/N=C/c1ccccc1)c1ccc2c(c1)OCO2	25	-8%	-9%	-6%	24	-2%
O=C(O)CSc1ncnc2nc[nH]c12	-7	-5%	-19%	0%	-17	-10%
O=C(OCc1nc2ccccc2s1)[C@@H]1CCCN1S(=O)(=O)c1ccccc1F	26*	2%	/	1%	49	/
CCOC(=O)c1cc2n(n1)C(C(F)(F)F)CC(C)N2 (configuration not stated)	12*	-1%	1%	4%	13	-1%
Cc1ccc(/C=N/NC(=O)c2c[nH]c3ccccc23)o1	20*	0%	7%	-1%	72*	4%
CCn1c(=O)cc(SCC(=O)Nc2ccc3c(c2)OCO3)c2ccccc21	9.9*	1%	6%	11%	25	8%
COc1cc2c(cc1OC)C1O[C@](CCCCN3C(=O)c4ccccc4C3=O)(C2)Oc2c1c(=O)oc1ccccc21	-2	-6%[11.5 µM]	/	16%[12.9 µM]	i	/
COc1ccc(C(=O)COc2ccccc2C#N)cc1	28*	3%	15%	-3%	60*	3%
SMILES	CHX counter	LmPK inh	RE007 growth inh	FBPA Giardia inh	Shiga toxin inh	Tb PYK inh
COc1cccc(/C=N/N2CCN(C)CC2)c1	29*	-12%	-10%	4%	19	-2%
CCOc1ccccc1NC(=O)c1nnn(-c2ccc3c(c2)OCCO3)c1N	26*	-5%	25%	-7%	64*	9%
CCCOc1ccc(C(=O)Nc2cc3c(cc2N2CCOCC2)n(C)c(=O)n3C)cc1	/	/	/	/	/	-14%
CCC(=O)Nc1cccc(-c2csc(-c3ccccc3)n2)c1	54*	-1%	-1%	0%	62*	1%
COc1cc2cc(C(=O)Nc3ccc4c(c3)OCCO4)[nH]c2cc1OC	47*	6%	-2%	/	103*	-9%
CCNC(=O)C1CCCN(C(=O)c2cccc(Cl)c2)CC1 (configuration not stated)	/	/	-6%	/	/	7%
COc1cccc(CNC(=O)c2cc(C)nc3c2c(C)nn3-c2ccc(C)cc2)c1	/	/	/	/	/	3%
CCN1CCN(c2ccc([N+](=O)[O-])cc2C=C2C(=O)NC(=O)NC2=O)CC1	-2	-6%	1%	-17%	-5	22µM*
CC(=O)Oc1ccccc1N(C(C)=O)S(=O)(=O)c1ccc2ccccc2c1	11	-7%	2%	-1%	23	-6%
Cc1c(Cl)cccc1N=c1c([N+](=O)[O-])nn(-c2ccccc2)n1O	-4	3%	6%	8%	-10	3%
O=C(O)c1ccc(-c2sc(Nc3ccccc3)n[n+]2-c2ccc(F)cc2)cc1	-2	0%	0%	?	-5	-8%
CN(C)CCN(C(=O)CN1C(=O)c2ccccc2C1=O)c1nc2cc3c(cc2s1)OCO3	27*	5%	?	-24%	49	2%
COc1cc(Cl)c(NC2=CC(=O)C(=O)c3ccccc32)c(OC)c1	/	/	1%	/	/	-6%
COc1ccc(OC)c(N2Cc3ccccc3C2)c1	-1	3%	-10%	?	3	-8%
Cc1cccc(CNc2ncnc3ccc(-c4ccccc4Cl)cc23)c1	/	/	/	/	/	-3%
CC(OC(=O)c1ccccc1Nc1ccc(SC(F)F)cc1)C(N)=O (configuration not stated)	-1	-1%	48%	3%	-5	-8%
CCOc1cc2[nH]c(=O)n(CCCCC(=O)N3CCN(c4ccccc4OC)CC3)c(=O)c2cc1OCC	/	/	/	/	/	1%
O=C(CSc1nnc2ccccn12)Nc1ccc2c(c1)OCCO2	26*	1%	-14%	3%	130*	1%
CC(C)C(=O)Nc1ccc(NC(=O)c2cccs2)cn1	50*	-13%	20%	?	114*	-4%
O=C(Nc1nccs1)c1ccc(NC(=O)c2ccco2)cc1	47*	-1%	-5%	-15%	86*	6%
CCC(=O)Nc1ccc(C(=O)CSc2nc3ccc(C)cc3[nH]2)cc1	19*	-4%	17%	0%	4	-3%
CC(=O)Oc1ccc(C(=O)Nc2ccc(S(=O)(=O)N3CCOCC3)cc2)cc1	-1	-5%	-25%	1%	-7	-13%
CCNC(=O)CSc1nnc(CN2CCCCCC2=O)n1-c1ccccn1	8	-3%	9%	2%	2	-4%
CCOC(=O)c1ccc(N2C(=O)CC(N3CCC(O)(c4ccc(Cl)cc4)CC3)C2=O)cc1 (configuration not stated)	-2	0%	?	4%	-6	-2%
COc1cccc(/C=N/NC(=O)CNC(=O)C(c2ccccc2)c2ccccc2)c1O	38*	0%	-3%	-13%	71*	-2%
